{"source": "PubChem BioAssay AID624483", "about": "(NMMLSC, 2012)", "note": "Screen size: about 360,000 compounds; about 11,000 (3.1%) were called active. Inconclusive results (about 2%) are left out. The list comes from a sample in which actives are over-represented; it also holds similar structures and randomly drawn compounds. A number with no mark means an inactive call. No stated cut-off is given here; in the data, active means fluorescence intensity above about 16000; inconclusive means no clear call, values can overlap the other calls; inactive means below that.", "data": [{"experiment": "counter-screen for toxin protease inhibitors: compound fluorescence, primary screen, artefact control for toxin protease inhibitor project, biochemical, multiplex microsphere, HTS (AID 624483)", "conditions": "compound autofluorescence counterscreen, microsphere flow cytometry; active compounds read high", "values": [{"compound": "COc1ccc(NC(=S)N2CCc3cc(OC)c(OC)cc3C2)cc1", "fluorescence intensity": 5760}, {"compound": "COc1ccc(S(=O)(=O)NCc2ccc(C(=O)N(C)Cc3ccco3)cc2)cc1", "fluorescence intensity": 10900}, {"compound": "O=S(=O)(NCc1ccccc1)c1ccc(S(=O)(=O)N2CCCC2)cc1", "fluorescence intensity": 4970}, {"compound": "Cc1c(Br)cc(C(=O)N2CCCCCC2)c(C)c1C", "fluorescence intensity": 4200}, {"compound": "OC[C@@H]1CN(Cc2ccc(-c3ccccc3)cc2)C[C@H](n2cnc3c(NC4CCCC4)ncnc32)O1", "fluorescence intensity": 3740}, {"compound": "Nc1ccccc1Sc1cc(Cl)nnc1Cl", "fluorescence intensity": 3840}, {"compound": "COc1ccc2oc(=O)cc(CN3CCOCC3)c2c1", "fluorescence intensity": 4180}, {"compound": "CCOC(=O)c1ccn(S(=O)(=O)c2ccc(C)cc2)c1-c1ccccc1", "fluorescence intensity": 5920}, {"compound": "Cc1cccc(NC(=O)C2CCCN2S(=O)(=O)c2ccc(F)cc2)c1C", "note": "(centres undefined)", "fluorescence intensity": 12300}, {"compound": "CCOC(=O)c1cccc(NC(=O)CCn2nnc3ccccc32)c1", "fluorescence intensity": 4180}, {"compound": "COC(=O)c1cc(OC)c(OC)cc1NC(=O)C1CCCO1", "note": "(centres undefined)", "fluorescence intensity": "18500 (active)"}, {"compound": "Cc1ccc(S(=O)(=O)N(c2cccc(C)c2)C2CCS(=O)(=O)C2)cc1", "note": "(centres undefined)", "fluorescence intensity": "21200 (active)"}, {"compound": "CCc1nc2c(OCCOc3ccccc3)cccn2c1N(C)C(=O)c1ccccc1F", "fluorescence intensity": 3430}, {"compound": "CC(=O)NC(=S)NNC(=O)c1ccc(Br)cc1", "fluorescence intensity": 4310}, {"compound": "CCOC(=O)c1nnn(-c2nonc2OC)c1-c1ccccc1", "fluorescence intensity": "20500 (active)"}, {"compound": "COCCn1c(=S)[nH]c2cc(C(=O)NCCc3ccc(OC)c(OC)c3)ccc2c1=O", "fluorescence intensity": "22200 (active)"}, {"compound": "CCc1nc2c(OCCc3cccc(OC)c3)cccn2c1N(C)C(=O)c1ccc(C)cc1", "fluorescence intensity": 3510}, {"compound": "CC(=O)Nc1cccc(OCC(=O)/C=C2\\N(C)c3ccccc3C2(C)C)c1", "fluorescence intensity": 3790}, {"compound": "Cc1ccc2[nH]c(=O)c(CN(CC3COCCO3)C(=O)Nc3ccccc3C)cc2c1", "note": "(centres undefined)", "fluorescence intensity": 3250}, {"compound": "Cc1cccc(C)c1-n1nnnc1C(CCc1ccccc1)N1CCN(C/C=C/c2ccccc2)CC1", "note": "(centres undefined)", "fluorescence intensity": 5940}, {"compound": "CC1CCN(S(=O)(=O)c2ccc(S(=O)(=O)NCc3cccnc3)cc2)CC1", "fluorescence intensity": 4180}, {"compound": "N=c1c2c3c(sc2ncn1CCCN1CCOCC1)CCCCC3", "fluorescence intensity": 6250}, {"compound": "N#Cc1ccc(-c2ccc3nccn3c2)cc1", "fluorescence intensity": 3660}, {"compound": "COc1cccc(-n2c(=S)sc3c(=O)n(-c4ccccc4C)c(SCC(=O)O)nc32)c1", "fluorescence intensity": 3210}, {"compound": "COCCn1c(C)cc(C2=NNC(=Nc3ccc(F)cc3)SC2)c1C", "fluorescence intensity": "20800 (active)"}, {"compound": "O=C(O)c1ccccc1-c1cccc2nncn12", "fluorescence intensity": 3820}, {"compound": "O=c1[nH]cccc1-c1nc2ccccc2n1Cc1ccc(Cl)cc1", "fluorescence intensity": 4020}, {"compound": "COc1ccc(/C(O)=C2/C(=O)C(=O)N(CCCN(C)C)C2c2ccccc2)cc1OC", "note": "(centres undefined)", "fluorescence intensity": "21200 (active)"}, {"compound": "NC(c1csc(NC(=O)Nc2cccc(C(F)(F)F)c2)n1)C1CCCCC1", "note": "(centres undefined)", "fluorescence intensity": 2870}, {"compound": "CC1(C(=O)Nc2ccc3c(c2)OCCO3)CCN1C(=O)Cc1cc(F)ccc1F", "note": "(centres undefined)", "fluorescence intensity": 3870}, {"compound": "CCCOc1ccc(/C(O)=C2/C(=O)C(=O)N(CCN(C)C)C2c2ccc(OC)c(OC)c2)cc1", "note": "(centres undefined)", "fluorescence intensity": 4510}, {"compound": "Cc1ccc(C(=O)c2c(NC(=O)c3ccccc3)sc(C)c2C)cc1", "fluorescence intensity": "24600 (active)"}, {"compound": "NC(=O)COC(=O)c1cc(S(=O)(=O)N2CCN(c3ccccc3)CC2)ccc1Cl", "fluorescence intensity": 2210}, {"compound": "CS(=O)(=O)N(CC(=O)N1CCc2ccccc2C1)c1ccc(Br)cc1", "fluorescence intensity": 4000}, {"compound": "CCS(=O)(=O)Nc1cc(C(=O)OC)ccc1C(=O)OC", "fluorescence intensity": "20300 (active)"}, {"compound": "O=[N+]([O-])c1ccc(C=Nc2ccc(Cl)cc2Cl)s1", "fluorescence intensity": "22300 (active)"}, {"compound": "CCOc1ccc(-c2nc(C)sc2CC(=O)O)cc1", "fluorescence intensity": "22400 (active)"}, {"compound": "CCn1c(CSCc2c(Cl)cccc2Cl)n[nH]c1=S", "fluorescence intensity": 5080}, {"compound": "Cc1ccc(N2CCN(/N=C/c3cccs3)CC2)cc1", "fluorescence intensity": 15100}, {"compound": "COc1ccc(N(Cc2cc3ccc(C)cc3[nH]c2=O)S(=O)(=O)c2ccccc2)cc1", "fluorescence intensity": 4310}, {"compound": "O=C(Oc1ccc(-c2nc(-c3ccccn3)no2)cc1)c1ccccc1", "fluorescence intensity": 3190}, {"compound": "O=S(=O)(N1CCOCC1)N1CCN(c2ccccc2F)CC1", "fluorescence intensity": 6290}, {"compound": "Cc1cc(C(=O)COc2ccc(Br)cc2F)c(C)n1C1CC1", "fluorescence intensity": 4210}, {"compound": "Cc1ccc(F)cc1NC(=O)c1cccc(N(C)C)c1", "fluorescence intensity": "23300 (active)"}, {"compound": "Cc1ccc(S(=O)(=O)N(C)CC(=O)OCC(=O)N2CC(=O)Nc3ccccc32)cc1", "fluorescence intensity": 4160}, {"compound": "CCOC(=O)c1cc(NC(=O)c2ccc(Cl)cc2)c(=O)oc1-c1ccccc1", "fluorescence intensity": 5720}, {"compound": "NC(=O)COc1ccc2c3c(c(=O)oc2c1)CCCCC3", "fluorescence intensity": "24300 (active)"}, {"compound": "Brc1ccc(-c2noc(-c3ccccc3)n2)o1", "fluorescence intensity": 4610}, {"compound": "CCOc1cc(-c2cc(-c3ccc(OC)cc3)nc(N)c2C#N)ccc1O", "fluorescence intensity": "24300 (active)"}, {"compound": "CCc1nc2c(OCC(=O)C(C)(C)C)cccn2c1N(C)C(=O)c1ccccc1F", "fluorescence intensity": 3600}, {"compound": "C=C(Br)Cn1c(CCCC)nc2ccccc21", "fluorescence intensity": 3410}, {"compound": "COc1ccc(-c2noc(CSc3ccc(C)cc3)n2)cc1", "fluorescence intensity": "24000 (active)"}, {"compound": "CCOC(=O)c1c(-c2ccccc2)oc2ccc(OC(=O)N(C)C)cc12", "fluorescence intensity": "18300 (active)"}, {"compound": "COc1cccc(C(NC(C)=O)c2nc(-c3cnc4ccccc4c3)cs2)c1", "note": "(centres undefined)", "fluorescence intensity": 3770}, {"compound": "Cn1c(CC(=O)Nc2ccc(F)cc2)nnc1SCC(=O)NC1CCCCC1", "fluorescence intensity": 3940}, {"compound": "CC(=O)c1c(C)oc2ccc(NS(=O)(=O)c3ccccc3)cc12", "fluorescence intensity": 5190}, {"compound": "Nc1nc(SCc2cccc(Br)c2)n[nH]1", "fluorescence intensity": 3680}, {"compound": "CC1(C)Oc2ccc3ccc(=O)oc3c2/C(=C/NCCO)C1=O", "fluorescence intensity": 2160}, {"compound": "O=C(CSc1nc2ccccc2o1)N1CCN(c2ccccc2)CC1", "fluorescence intensity": 2560}, {"compound": "Cc1ccc(C)c(S(=O)(=O)N2CCN(c3ncnc4sccc34)CC2)c1", "fluorescence intensity": 3890}, {"compound": "C[C@H]1CN([C@@H](C)CO)C(=O)Cc2cc(NS(C)(=O)=O)ccc2O[C@@H]1CN(C)CC1CC1", "fluorescence intensity": 3570}, {"compound": "Cc1ccc(S(=O)(=O)NCC(C)NS(C)(=O)=O)cc1", "note": "(centres undefined)", "fluorescence intensity": "17300 (active)"}, {"compound": "COc1ccc(OC)c(CN2C(=O)CCC2(C)c2nnnn2Cc2ccccc2)c1", "note": "(centres undefined)", "fluorescence intensity": 5850}, {"compound": "COc1ccccc1N(C)S(=O)(=O)c1ccc(C(=O)NC2CCCCCC2)cc1", "fluorescence intensity": 5030}, {"compound": "O=C(NCc1cccnc1)c1cc(C2CCCN(C(=O)CCCc3ccccc3)C2)on1", "note": "(centres undefined)", "fluorescence intensity": 3480}, {"compound": "COC(=O)c1nc2n(n1)C(c1ccc([N+](=O)[O-])cc1)C(C(=O)Nc1ccc(Cl)cc1)=C(C)N2", "note": "(centres undefined)", "fluorescence intensity": 2390}, {"compound": "Nc1nc2c(ncn2[C@@H]2O[C@H](CNCc3ccc(OCCCN4CCOCC4)cc3)[C@@H](O)[C@H]2O)c(=O)[nH]1", "fluorescence intensity": 6030}, {"compound": "COc1ccc(C2=NO[C@@H]3C(=O)N(Cc4ccccc4)C(=O)[C@H]23)cc1OC", "fluorescence intensity": 8330}, {"compound": "CCCCNC(=O)Nc1c(C)cc(SC#N)cc1C", "fluorescence intensity": 2550}, {"compound": "Nc1ccccc1-c1nc2ccncc2[nH]1", "fluorescence intensity": 3770}, {"compound": "Cc1nc(CC(=O)NNS(=O)(=O)c2ccc(F)c(Cl)c2)cs1", "fluorescence intensity": 2630}, {"compound": "CCCCN(C=O)c1c(CC)nc2c(OCc3ccccc3C(=O)OC)cccn12", "fluorescence intensity": 4040}, {"compound": "Cn1c(=O)c2c(nc(N/N=C/c3cccs3)n2Cc2ccc(Br)cc2)n(C)c1=O", "fluorescence intensity": 2410}, {"compound": "CN(C)C(=O)c1cccn(Cc2cccc(C(F)(F)F)c2)c1=O", "fluorescence intensity": 4630}, {"compound": "CCc1ccccc1NC(=O)CSc1nnc(CCNC(=O)OC(C)(C)C)o1", "fluorescence intensity": 6490}, {"compound": "CCCCNC(=O)CN1C(=O)NC(Cc2ccccc2)(Cc2ccccc2)C1=O", "fluorescence intensity": 5690}, {"compound": "CN(C)CCNC(=O)C(C(=O)c1ccccc1)n1ccccc1=O", "note": "(centres undefined)", "fluorescence intensity": "23600 (active)"}, {"compound": "O=C(CN1CCN(C(=O)c2ccco2)CC1)Nc1ccc2c(c1)OCO2", "fluorescence intensity": 2540}, {"compound": "OCCc1ccc(NCCc2ccco2)cc1", "fluorescence intensity": 6000}, {"compound": "CC(Oc1ccc(F)cc1F)C(=O)/C=C/N(C)C", "note": "(centres undefined)", "fluorescence intensity": "24200 (active)"}, {"compound": "CC1=C(C(=O)N(C)C)CC(CC(=O)NCCN2CCOCC2)C(=O)N1Cc1ccccc1", "note": "(centres undefined)", "fluorescence intensity": 3750}, {"compound": "O=C(Nc1sc2c(c1-c1nc3ccccc3[nH]1)CCCC2)C1CC1", "fluorescence intensity": 3170}, {"compound": "Cc1ccc(S(=O)(=O)N2CC[C@H]3[C@@H](C2)C(=O)C[C@@H](c2ccccc2)N3S(=O)(=O)c2ccc(C)cc2)cc1", "fluorescence intensity": 6280}, {"compound": "O=C(NCCCN1CCOCC1)c1ccc([N+](=O)[O-])cc1[N+](=O)[O-]", "fluorescence intensity": 4500}, {"compound": "CC1CCc2c(nc3ncnn3c2Nc2ccc(OC(F)(F)F)cc2)C1", "note": "(centres undefined)", "fluorescence intensity": 5260}, {"compound": "CCCc1nc2oc3c(=O)[nH]cnc3c2c2c1COC(C)(C)C2", "fluorescence intensity": 3850}, {"compound": "O=S1(=O)CC(N2CCN(Cc3ccccc3F)CC2)CN1Cc1cn(Cc2ccccc2)nn1", "note": "(centres undefined)", "fluorescence intensity": 5590}, {"compound": "COC(=O)C1=CN(C)C=C(C(=O)OC)C1c1ccc(Cl)cc1Cl", "fluorescence intensity": 3960}, {"compound": "CC1Cc2ccccc2N1C(=O)Cn1cnc2ccccc2c1=O", "note": "(centres undefined)", "fluorescence intensity": 3200}, {"compound": "CCN(Cc1nc2ccccc2c(=O)[nH]1)Cc1cc(=O)oc2cc(C)c(C)cc12", "fluorescence intensity": "22700 (active)"}, {"compound": "CC1=C(C(=O)N2CCOCC2)CC(CC(=O)NCc2cccs2)C(=O)N1CCCN1CCCC1=O", "note": "(centres undefined)", "fluorescence intensity": 4160}, {"compound": "Cc1ccc(-n2c(O)c(C=NCC3CCCO3)c(=O)[nH]c2=O)c(C)c1", "note": "(centres undefined)", "fluorescence intensity": 6540}, {"compound": "COCCn1c(CN(Cc2ccccc2)Cc2ccccc2)nc2c1c(=O)n(C)c(=O)n2C", "fluorescence intensity": 5270}, {"compound": "CCn1c(=O)cc(SCC(=O)NCc2ccc3c(c2)OCO3)c2ccccc21", "fluorescence intensity": "23400 (active)"}]}]}
